Assay [1] in a line: qHTS profiling for inhibitors of Plasmodium falciparum proliferation (AID 504749).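 For activity, negative = inhibition: 0% = DMSO vehicle and full inhibition = artemisinin control.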 Note: nearly all actives have a fitted effect of over 60% in size. The conditions noted are these: P. falciparum in erythrocytes, SYBR Green DNA, 72 h. An outline of the steps:
(§1)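 SYBR Green fluorescence (ex 485 nm, em 535 nm) reports parasite DNA after 72 h compound exposure of infected red cells at 0.3% parasitemia, 2.5% hematocrit; signal normalized to 0.29 uM artemisinin and vehicle wells.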

For the next assay, the system named is 7G8. Described as above. The conditions noted are these: P. falciparum in erythrocytes, SYBR Green DNA, 72 h; series mostly up to 28.7 µM. An outline of the steps: as §1
A further assay concerns AA1029. Described as above. To be noted: P. falciparum in erythrocytes, SYBR Green DNA, 72 h; series mostly up to 28.7 µM. A digest of the protocol:
as §1

Another assay has as its system AS120. The assay is described as above. To be noted: P. falciparum in erythrocytes, SYBR Green DNA, 72 h; series mostly up to 28.7 µM. An outline of the steps: as §1
Another assay deals with ATS189. The description is as above. The conditions noted are these: P. falciparum in erythrocytes, SYBR Green DNA, 72 h; series mostly up to 28.7 µM. A digest of the protocol:
as §1

The next assay deals with 3D7. The assay is described as above. To be noted: P. falciparum in erythrocytes, SYBR Green DNA, 72 h; series mostly up to 28.7 µM. A digest of the protocol:
as §1

Where [2] appears, read: at 28.7 µM (top of the series), parasite line B.
[3] abbreviates: at 28.7 µM (top of the series), parasite line A.

From PubChem BioAssay (NCATS) come the findings set out here.

Inconclusive results are not listed. A number with no mark means an inactive call. Activity calls are given as the source filed them. Calls come from the whole dose curve; as a rule, active = well fitted inhibition curve with a large enough effect; inconclusive = small, poorly fitted or top-dose-only effect; inactive = flat fitted curve, though single readings scatter.
Potency is the fitted concentration of half-maximal effect.

For `CC(=O)O[C@]1(C(C)=O)CC[C@H]2[C@@H]3C=C(Cl)C4=CC(=O)CC[C@]4(C)[C@H]3CC[C@@]21C`, the Potency in assay [1] (parasite line A) is 12.6 µM (active); in the assay on 7G8, 11.2 µM (active); with AA1029 it was 11.2 µM (active); in the assay on AS120, 11.2 µM (active).
Turning to `O=C(NC1CCN(CCc2c[nH]c3ccccc23)CC1)c1ccccc1`, in assay [1] (setting [2]), the activity, negative = inhibition was -5.78%. Moreover, the Potency in the assay with 7G8 is 10 µM (active). Also, the Potency entry in the assay with AS120 and in the assay on ATS189 was “inactive” throughout.
Regarding `CC1=C(C(=O)O)N2C(=O)[C@@H](NC(=O)[C@H](N)c3ccccc3)[C@H]2SC1`, the activity, negative = inhibition in assay [1] (setting [3]) is 3.04%. The Potency result with 3D7, in the assay with 7G8, in the assay on AA1029, in the assay on AS120 and in the assay with ATS189 was “inactive” in each case.
Consider `CN1CCc2cccc3c2[C@H]1Cc1ccc(O)c(O)c1-3`, for which the Potency was 7.94 µM (active) in the assay with 3D7, 2.24 µM (active) with 7G8, 8.91 µM (active) in the assay on AA1029 and 7.94 µM (active) with AS120.
In the case of `Cn1c(=O)c2[nH]c(Br)nc2n(C)c1=O`, in assay [1] (setting [2]), the activity, negative = inhibition is -4.72%. In addition, the Potency result in the assay with 3D7, in the assay with 7G8, in the assay with AS120 and with ATS189 was “inactive” in each case.
`CC(C)(C)NC[C@H](O)COc1nsnc1N1CCOCC1`: the values for the Potency in the assay on 3D7, in the assay with 7G8 and in the assay with ATS189 were 6.31 µM (active), 0.631 µM (active) and 5.62 µM (active), respectively.
As to `CC(C)(Cc1c[nH]c2ccccc12)NCC(O)COc1ccccc1C#N` (stereo not given), the Potency in the assay with 7G8 and with AA1029 was 8.91 µM (active) each time.
For the molecule `COC(=O)C(c1ccccc1Cl)N1CCc2sccc2C1` (stereo not given), the Potency in the assay with 7G8 is 10 µM (active).
Consider `O=C(O)CCc1nc2ccccc2[nH]1`, for which, in the assay on 3D7, the Potency is 0.0045 µM (active).
For the molecule `CCCCCCCCCCCCOCCOCCOCCOCCOCCOCCOCCOCCOCCO`, the activity, negative = inhibition in assay [1] (setting [2]) was -26%. Also, in the assay on 7G8, the Potency is 12.6 µM (active). The Potency result with AA1029 was “inactive”.
Regarding `CN1CCC[C@@H]1CCO[C@](C)(c1ccccc1)c1ccc(Cl)cc1`, the activity, negative = inhibition in assay [1] (setting [2]) is -15.8%. Also, the Potency result with 3D7, in the assay on AS120 and with ATS189 was “inactive” throughout. The Potency with 7G8 is 10 µM (active).
Turning to `OC(C#CCN1CCCC1)(c1ccccc1)c1ccccc1`, the activity, negative = inhibition in assay [1] (setting [2]) is -24.9%. Besides, in the assay with 3D7, the Potency result was “inactive”. Also, the Potency in the assay with 7G8 is 11.2 µM (active).
Consider `NC1CCN(c2nc3c(cc2F)c(=O)c(C(=O)O)cn3-c2ccc(F)cc2F)C1` (stereo not given), for which the Potency result in the assay on ATS189 is “inactive”.
On to `C[N+]1(C)CCC(=C(c2ccccc2)c2ccccc2)CC1`, for which the Potency result in the assay with AA1029, with AS120 and with ATS189 was “inactive” throughout.
With `CCNC(=O)/C=C/c1cccc(Br)c1`, in assay [1] (setting [2]), the activity, negative = inhibition is -15.2%. In addition, the Potency entry in the assay with 3D7, with 7G8, in the assay with AA1029 and in the assay on AS120 was “inactive” throughout.
As for `CC(C)[N+](C)(C)CC(O)COc1cccc2ccccc12` (stereo not given), the Potency result in the assay on AS120 and in the assay on ATS189 was “inactive” throughout.
As to `CC(C)(C)CC(C)(C)c1ccc(O)c(-n2nc3ccccc3n2)c1`, the Potency in the assay with 7G8 was 5.01 µM (active); in the assay on AA1029 it was 12.6 µM (active).
In the case of `Oc1ccc(Cl)cc1Cc1cc(Cl)ccc1O`, the Potency is 11.2 µM (active) in assay [1] (parasite line B), 11.2 µM (active) in the assay with 7G8, 10 µM (active) with AA1029 and 7.08 µM (active) with AS120. For the same molecule, the Potency result with 3D7 is “inactive”.
Regarding `Oc1c(Cl)cc(Cl)c(Cl)c1Cc1c(O)c(Cl)cc(Cl)c1Cl`, the Potency is 11.2 µM (active) in assay [1] (parasite line A), 4.47 µM (active) in the assay on 7G8 and 11.2 µM (active) with AS120.
Regarding `CO[C@]12C[C@@H](COC(=O)c3cncc(Br)c3)CN(C)[C@@H]1Cc1cn(C)c3cccc2c13`, the activity, negative = inhibition in assay [1] (setting [3]) was -17.9%. Besides, in the assay with 3D7, the Potency result is “inactive”.
Regarding `CC[N+](C)(CC)CCOC(=O)C(O)(c1ccccc1)C1CCCCC1` (stereo not given), the activity, negative = inhibition in assay [1] (setting [3]) is -48%. The Potency result with AA1029, with AS120 and in the assay on ATS189 was “inactive” each time.
As for `CN(C)CCOC(c1ccc(Cl)cc1)c1ccccn1` (stereo not given), the activity, negative = inhibition in assay [1] (setting [3]) was 5.62%. For the same molecule, the Potency entry in the assay on 3D7 was “inactive”.
In the case of `CN1CCN(C2=Nc3ccccc3Sc3ccc(Cl)cc32)CC1`, the activity, negative = inhibition in assay [1] (setting [3]) is -8.05%; in assay [1] (setting [2]), -25.1%. In the assay with ATS189, the Potency entry was “inactive”.
Consider `CN1CCN(c2c(F)cc3c(=O)c(C(=O)O)cn4c3c2SCC4)CC1`, for which the activity, negative = inhibition in assay [1] (setting [2]) is -29%. Moreover, in the assay on 3D7, the Potency entry is “inactive”.
For the molecule `O=C(CN1CCN(Cc2ccc3c(c2)OCO3)CC1)N1c2ccccc2Sc2ccccc21`, the Potency was 7.94 µM (active) in the assay on 7G8, 10 µM (active) in the assay with AS120 and 8.91 µM (active) with ATS189.
`CCN(CC)CCOc1ccc2c(c1)C(=O)c1cc(OCCN(CC)CC)ccc1-2`: the Potency is 7.94 µM (active) in the assay with 7G8 and 11.2 µM (active) in the assay with ATS189.
`CCCN(CCc1cccs1)[C@H]1CCc2c(O)cccc2C1`: the Potency in assay [1] (parasite line B) was 4.47 µM (active); in the assay with 3D7 it was 14.1 µM (active); in the assay with 7G8, 1 µM (active); with AA1029, 5.01 µM (active); in the assay on AS120, 7.08 µM (active); in the assay with ATS189 it was 7.94 µM (active).
`Cc1ccc2c(Br)cc(Br)c(O)c2n1`: the Potency in assay [1] (parasite line B) was 12.6 µM (active); in the assay with 7G8, 7.08 µM (active); with AS120 it was 8.91 µM (active).
In the case of `COc1ccc(C(=O)c2ccccc2O)c(O)c1`, in assay [1] (at 12.8 µM (top of the series), parasite line A), the activity, negative = inhibition is -29.2%. Moreover, the Potency result in the assay with 3D7, in the assay with AA1029 and with ATS189 was “inactive” each time. Also, the results for the Potency with 7G8 and with AS120 were 3.16 µM (active) and 3.98 µM (active), respectively.
Turning to `COc1cc(N)c(Cl)cc1C(=O)NC1CCN(Cc2ccccc2)CC1`, the activity, negative = inhibition in assay [1] (at 12.8 µM (top of the series), parasite line B) was -11.7%. The Potency entry in the assay with 3D7, in the assay with AA1029, with AS120 and with ATS189 was “inactive” in each case.
As for `O=S(c1cc(Cl)cc(Cl)c1O)c1cc(Cl)cc(Cl)c1O`, the Potency result with 7G8 was “inactive”.
On to `Cc1cc(CC(=O)O)c(C)n1-c1ccc(Cl)cc1`, for which the Potency result with 3D7 and with ATS189 was “inactive” in each case. The Potency with 7G8 is 11.2 µM (active).
For `O=[N+]([O-])c1cccc(S(=O)(=O)NCCNS(=O)(=O)c2cccc([N+](=O)[O-])c2)c1`, in assay [1] (setting [3]), the activity, negative = inhibition is -25.4%. Also, the Potency entry in the assay with 3D7 and in the assay with ATS189 was “inactive” in each case.
Take `CN(C)C(=O)Nc1ccc(Cl)c(Cl)c1`: the activity, negative = inhibition in assay [1] (setting [3]) was -1.54%; in assay [1] (setting [2]), -6.86%. Further, the Potency result in the assay with ATS189 is “inactive”.
